# Compound activity from PubChem BioAssay.
# Tb PYK inh: inhibitors of Trypanosoma brucei pyruvate kinase. TbPYK enzyme, Kinase-Glo Plus ATP luminescence, 45 min. Potency, µM (titrated, usually from 76.8 µM), most hits filed as inhibitors. actives 0.12% (n = 410,000). AID 624173; also: nearly all actives have a fitted effect of over 50% in size
#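 Enzyme and substrate buffer are dispensed first and compound is pin-transferred. ADP at 130 uM final then starts the reaction, which runs 45 min at room temperature. Detection reagent is added for 10 min before luminescence is imaged.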
# LmPK inh: blocks Leishmania mexicana pyruvate kinase activity; actives 0.37% (n = 290,000); purified LmPK, Kinase-Glo ATP luminescence, 1 h; Potency, µM (highest dose often 57.5 µM), hits mostly inhibitors; Q27686
#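 Purified LmPK (0.1 nM) converted ADP (0.1 mM) to ATP with PEP (0.5 mM) in imidazole buffer pH 7.2 with KCl and MgCl2, 1 h at room temperature. ATP was read by Kinase-Glo luminescence; data normalized to uninhibited and no-enzyme controls.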
# CHX counter: counter-screen hit for Shiga toxin inhibitors, cycloheximide; actives 12% (n = 300,000); cell reporter, cycloheximide protein synthesis inhibition counterscreen; max response, %; in the data active = max response mostly above about 13%, no sharp cut-off; inactive = mostly below about 14%; also: read at 38.3 µM for the half of the compounds with a filed dose
# Sm TGR inh: S. mansoni TGR enzyme inhibition. Q962Y6. purified TGR, DTNB reduction, TNB absorbance 405 nm. Potency, µM (highest dose often 114 µM), actives largely listed as inhibitors. actives 3% (n = 360,000). AID 485364; also: nearly all actives have a fitted effect of over 60% in size
#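 Kinetic colorimetric format: TGR-catalysed, NADPH-driven DTNB reduction monitored via TNB absorbance. Enzyme dispensed at 20 nM; compound exposure 15 min at room temperature before reaction start.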
# Shiga inhibitor: blocks Shiga toxin action in Vero cells. Vero cells, Shiga toxin protein synthesis inhibition reporter. inhibition, % at 38.7 µM. actives 9.2% (n = 290,000). AID 2315; in the data active = inhibition mostly above about 28%, no sharp cut-off; inactive = mostly below about 43%
# Giardia FBPA inh: Giardia lamblia aldolase inhibition | A8B2U2 | purified Giardia FBPA | Potency, µM (top dose mostly 59.6 µM), actives largely listed as inhibitors | actives 0.71% (n = 290,000) | AID 2451; also: nearly all actives have a fitted effect of over 55% in size
# Target sequence (A8B2U2 whole entry, looked up): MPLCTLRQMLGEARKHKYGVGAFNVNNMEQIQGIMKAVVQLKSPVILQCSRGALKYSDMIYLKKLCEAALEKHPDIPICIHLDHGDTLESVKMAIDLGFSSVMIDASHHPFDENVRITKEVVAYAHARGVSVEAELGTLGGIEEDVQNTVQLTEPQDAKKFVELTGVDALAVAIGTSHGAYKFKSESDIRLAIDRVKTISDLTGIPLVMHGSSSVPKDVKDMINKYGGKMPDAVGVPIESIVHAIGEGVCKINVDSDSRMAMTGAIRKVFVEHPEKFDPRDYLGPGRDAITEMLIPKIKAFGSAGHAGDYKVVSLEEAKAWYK
#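 40 nM FBPA preincubated 10 min at RT with compound (up to 57.5 uM final), then substrate plus GAPDH/TPI/NAD/arsenate coupling and diaphorase/resazurin added. Fluorescence read after 20 min at RT, 525/598 nm.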
# A number is an active result; 0 = inactive; ? = inconclusive; - = no result shown; [ ] = another dose, or the depositor's remark. The entries come from a sample that favours hits as a whole. Unless noted, calls follow the shape of the dose curve; as a rule, active = well fitted curve in the direction sought with a large enough effect; inconclusive = small, poorly fitted or top-dose-only effect, or another doubt; inactive = no such curve, though single readings can be large; an effect the other way counts as inactive or inconclusive.
SMILES,Tb PYK inh,LmPK inh,CHX counter,Sm TGR inh,Shiga inhibitor,Giardia FBPA inh
Cc1ccc(C(=O)Nc2nnc(-c3ccc(C(C)(C)C)cc3)s2)cc1,0,0,0,0,36,0
COc1cc(C(=O)NCCSc2ccc(Br)cc2)cc(OC)c1OC,0,0,0,0,0,0
Cc1ccc(NC(=O)c2nnn(-c3ccc4c(c3)OCCO4)c2N)cc1,0,0,37,0,112,0
O=c1c2ccccc2ncn1CCOc1ccccc1[N+](=O)[O-],0,0,26,-,0,0
COc1cc(CNc2ccc(N3CCN(C(C)=O)CC3)cc2)ccc1OCc1ccccc1,0,0,23.3,0,51.6,0
Cc1ccc(-n2nnc3ccccc3c2=O)cc1C,0,0,50,0,100,0
O=C(CCN1CCC(c2ccccc2)C1)c1ccccc1 (stereo not drawn),0,0,0,0,0,0
COc1ccc(OC)c(NC(=O)C2(C)CCN2Cc2ccccc2Cl)c1 (stereo not drawn),0,-,-,-,-,-
O=C(NCCc1c[nH]c2ccccc12)c1ccc(-n2cnnn2)cc1,0,0,0,0,0,0
Cc1ccc(NC(=O)C(=O)NC2CCCCC2)cc1,0,0,12,0,0,0
Cc1ccc2[nH]c3c(c2c1)CCCC3NC(=O)CCl (stereo not drawn),0,0,0,45µM,-,0
O=C(CCC(=O)c1ccccc1)NCCOc1ccccc1,0,0,0,-,0,0
COc1ccc(C(=O)NCCOC(C)C)cc1OC1CCN(C(C)=O)CC1,0,0,0,0,0,0
CCCCCCCCNCCS(=O)(=O)NCc1ccc(OC)cc1,0,-,-,-,-,-
O=C(Nc1ccc(Cl)c(Cl)c1)N1CCC(c2ccccc2)C1 (stereo not drawn),0,-,-,0,-,-
CN1C(=O)NC(=O)/C(=C/c2ccc([N+](=O)[O-])s2)C1=O,14µM,0,0,8.9µM,0,?
CC(C)[C@H](NC(=O)OCc1ccccc1)C(=O)OCC(=O)N1CCN(c2ccccc2)CC1,0,-,-,0,-,-
CSc1nc(N)nc2c1ncn2CC(=O)NCCNc1ccc([N+](=O)[O-])cn1,0,-,-,-,-,-
Cc1ccc(Cl)cc1NC(=O)CCn1c(=O)c2cccn2c2cccnc21,0,-,-,0,-,-
CCCc1nc2sc3c(SCC(=O)NCc4ccco4)ncnc3c2c2c1CCC2,0,0,0,15.8µM,0,0
CCCc1nn2c(=O)cc(COC(=O)c3ccc(NC(=O)COc4ccccc4F)cc3)nc2s1,0,-,-,0,-,-
CC(=O)c1ccc(N2CCN(CN3C(=O)CC4(CCCC4)C3=O)CC2)c(F)c1,0,0,0,?,0,0
O=C(Nc1cc2cc([N+](=O)[O-])ccc2oc1=O)c1cccs1,-,0,28,0,52,0
Cc1ccc(CNC(=O)CCCOc2cc(=O)n(C)c3ccccc23)o1,0,0,0,12.6µM,0,0
CN(CC#CC(O)(c1ccccc1)c1ccccc1)C(C)(C)C,0,0,0,0,0,0
SMILES,Tb PYK inh,LmPK inh,CHX counter,Sm TGR inh,Shiga inhibitor,Giardia FBPA inh
O=C(c1cn(-c2ccccc2)nc1-c1ccccc1)N1CCN(c2ccccn2)CC1,0,0,23,0,0,0
CCC(C)C(=O)Nc1nnc(CCc2ccccc2)s1 (stereo not drawn),0,0,19.2,0,0,0
Cc1ccc(OCC(=O)Nc2ccc(C(=O)OCc3cc(=O)n4ccsc4n3)cc2)cc1C,0,-,-,0,-,-
Cn1nc([N+](=O)[O-])nc1S(C)(=O)=O,0,0,31,?,0,?
O=C(Nc1ccc(-c2noc(CCc3ccccc3)n2)cc1)c1cccnc1,0,0,27,0,40,?
Cc1ccc(CNC(=O)CCn2cc(-c3ccc(C)cc3)nc2-c2ccncc2)cc1,0,0,0,0,0,0
COc1cccc(N=c2oc3ccccc3cc2-c2nc3ccccc3[nH]2)c1,0,0,38,0,63,0
O=C(C1CC(=O)N(c2ccc(F)c(Cl)c2)C1)N1CCOCC1 (stereo not drawn),0,-,-,-,-,-
O=C(NCCCCc1ccccc1)c1ccccc1Br,0,-,-,-,-,-
O=C(Nn1cnc2ccccc2c1=O)c1ccc(Br)cc1,0,0,40.8,0,89.7,0
Cc1cccc2c1NC(=O)C21N2CCCC2C(C(=O)c2ccc3ccccc3c2)C12C(=O)Nc1ccccc12 (stereo not drawn),0,0,16,0,0,0
Cc1cccc(N2CCN(C(=O)CCc3c(C)nc4ncnn4c3C)CC2)c1C,0,-,-,0,-,-
